Data reported in publication PMC4336329 (PLoS ONE, 2015).
Hit rate of the full screen: of about 310,000 compounds, about 14,000 (4.5%) showed an effect of 50% or more. Effects have a minus sign here. Only a selection was taken, and strong results are over-represented in it overall.

molecular target: human ether-à-go-go-related gene (hERG) potassium channel (human, UniProt Q12809); assay: primary screen, population patch clamp on CHO cells stably expressing hERG; higher = less effect of the substance
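Also: peak tail current of the secondary pulse compared with the same well before compound.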

Sequence of human ether-à-go-go-related gene (hERG) potassium channel (Q12809 whole entry, looked up): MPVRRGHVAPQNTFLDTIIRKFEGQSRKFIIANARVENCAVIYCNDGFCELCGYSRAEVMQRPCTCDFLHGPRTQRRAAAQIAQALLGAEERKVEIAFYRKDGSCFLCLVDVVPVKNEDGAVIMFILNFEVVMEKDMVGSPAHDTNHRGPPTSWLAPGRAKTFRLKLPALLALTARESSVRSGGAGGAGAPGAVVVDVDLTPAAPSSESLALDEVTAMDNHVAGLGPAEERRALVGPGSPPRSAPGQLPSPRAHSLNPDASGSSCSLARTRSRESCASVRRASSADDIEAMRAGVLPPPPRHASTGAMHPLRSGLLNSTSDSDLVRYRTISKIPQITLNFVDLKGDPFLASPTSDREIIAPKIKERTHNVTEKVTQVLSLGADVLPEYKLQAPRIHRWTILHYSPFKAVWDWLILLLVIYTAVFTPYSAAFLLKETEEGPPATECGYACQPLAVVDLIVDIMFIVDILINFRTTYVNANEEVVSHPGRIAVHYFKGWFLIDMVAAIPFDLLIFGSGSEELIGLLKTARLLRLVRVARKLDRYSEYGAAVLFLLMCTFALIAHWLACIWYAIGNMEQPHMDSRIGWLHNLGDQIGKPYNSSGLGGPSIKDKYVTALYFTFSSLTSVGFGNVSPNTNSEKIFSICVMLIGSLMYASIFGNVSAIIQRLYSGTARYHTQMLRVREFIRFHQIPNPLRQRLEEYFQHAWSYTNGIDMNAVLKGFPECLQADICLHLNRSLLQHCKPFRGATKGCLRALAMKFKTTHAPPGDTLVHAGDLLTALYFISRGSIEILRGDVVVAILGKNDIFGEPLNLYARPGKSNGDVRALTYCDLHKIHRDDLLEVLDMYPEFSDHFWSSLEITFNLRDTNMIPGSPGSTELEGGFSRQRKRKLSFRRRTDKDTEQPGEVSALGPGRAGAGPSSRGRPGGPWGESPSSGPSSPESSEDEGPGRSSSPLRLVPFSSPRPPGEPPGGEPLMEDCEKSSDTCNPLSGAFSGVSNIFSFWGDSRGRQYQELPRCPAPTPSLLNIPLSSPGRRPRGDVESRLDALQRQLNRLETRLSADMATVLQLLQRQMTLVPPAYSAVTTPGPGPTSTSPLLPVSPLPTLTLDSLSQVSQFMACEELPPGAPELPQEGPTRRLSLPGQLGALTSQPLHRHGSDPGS

| Compound | hERG current change (%, negative = inhibition) at 10uM |
| --- | --- |
| COc1ccc(OCC(=O)Nc2ccc(C(=O)Nc3ccccc3C(=O)O)cc2)cc1 | 23.2% |
| CCOC(=O)CN1C(=O)C(O)(CC(=O)c2ccccn2)c2ccccc21 (stereo not shown) | 14.6% |
| COc1cccc(CNC(=O)CCC2CCCN(Cc3cc4ccccc4o3)C2)c1 (stereo not shown) | -75.6% |
| COc1ccccc1CNc1cc(CSc2ccc(Cl)cc2)nc(C)n1 | -0.554% |
| CCN1CCN(CCCOc2ccc(-c3ccccc3)cc2)CC1 | -71.9% |
| CCCCCn1c(SCC(=O)OCC)nc2cc(C(=O)N3CCC(C(N)=O)CC3)ccc2c1=O | -58.4% |
| COc1cc(OC)cc(-c2c(-c3cccs3)c3cc(-c4ccn[nH]4)ccc3n2C)c1 | 7.72% |
| COC(CNC(=O)C1CCC(CNS(=O)(=O)c2c(C)cc(C)cc2C)CC1)OC (stereo not shown) | -26% |
| CCOc1ccc(NC(=O)CCN2CCN(S(=O)(=O)c3ccc(F)cc3)CC2)cc1 | -16.5% |
| Oc1ccc(/C=N/Nc2nccnc2Cl)c(O)c1 | 0.455% |
| CC1(C)Cc2c(cnn2-c2ccc(F)cc2)C(NC(=O)Cn2cncn2)C1 (stereo not shown) | 7.61% |
| CCOC(=O)C1(CCCc2ccccc2)CCN(C(=O)c2ocnc2C)CC1 | -56.1% |
| COc1cccc(C2=CC(c3ccc(N(C)C)cc3)n3ncnc3N2)c1 (stereo not shown) | -1.72% |
| Cc1ccc(CCNS(=O)(=O)c2cc3c(cc2C)n(C)c(=O)c(=O)n3C)cc1 | -30.8% |
| CN1CCN(C(=O)c2cc3c(=O)n4ccccc4nc3s2)CC1 | -2.57% |
| O=C(C[n+]1ccccc1)c1ccc(Cl)cc1.[I-] | 10% |
| O=C(COC(=O)CNC(=O)c1ccccc1F)NC12CC3CC(CC(C3)C1)C2 | 0.652% |
| CC(=O)N1CCN(c2ccc(NC(=O)c3ccc([N+](=O)[O-])cc3)cc2)CC1 | 1.37% |
| Cc1ccc(C)c(Cn2c(=O)c3c(nc4n3CCN4Cc3ccco3)n(C)c2=O)c1 | -3.76% |
| S=C1NC[C@H](CC2CCCCC2)N1CC1CCCCC1 | -8.59% |
| O=C(CCC(=O)Nc1ccccc1Cl)N/N=C/c1ccccc1 | 16.5% |
| O=C(NCCc1csc(-c2cccnc2)n1)c1ccc(Br)o1 | -10.9% |
| CCc1nn(CC(=O)NCCCN2CCCC2=O)c(=O)c2cc3sccc3n12 | -12.3% |

| Compound | hERG current change (%, negative = inhibition) at 10uM |
| --- | --- |
| COC(=O)C1Cc2c([nH]c3ccccc23)C(C)N1 (stereo not shown) | -9.61% |
| O=C(O)c1c(NC(=O)c2cccc3ccccc23)sc2c1CCC2 | 5.11% |
| COc1ccccc1C(CNC(=O)c1cccc(NS(=O)(=O)c2ccc(C)c(F)c2)c1)N(C)C (stereo not shown) | -42.5% |
| Cc1ccc(NS(=O)(=O)c2ccc(C(=O)N3CC(C)OC(C)C3)cc2)cc1 (stereo not shown) | 14.2% |
| Cn1c(SCC(=O)NC2CC2)nnc1C(F)(F)F | -1.32% |
| COc1ccccc1/C=N/Nc1nccnc1Cl | -11.5% |
| CN(CCc1ccccc1)c1ccc([N+](=O)[O-])cn1 | 2.08% |
| COc1cccc(-c2cccc(NC(=O)C3CCN(Cc4cccc(C)n4)CC3)c2)c1 | -80.1% |
| Cc1c(N2C(=O)c3ccc(Br)cc3C2=O)c(=O)n(-c2ccccc2)n1C | 3.45% |
| CCc1cc2c(CN3CCN(Cc4ccccc4)CC3)cc(=O)oc2cc1O | -35.5% |
| CC1=C(C#N)C(NC(=O)C2CC2)(C(F)(F)F)C(=O)N1 (stereo not shown) | -2.06% |
| O=C(NCc1ccco1)Nc1ccc2nsnc2c1 | 10.7% |
| Cc1cccc(Cn2c(C(C)O)nc3ccccc32)c1 (stereo not shown) | 5.37% |
| CC(C)C(=O)NNS(=O)(=O)c1ccccc1[N+](=O)[O-] | 3.1% |
| CCN(CC)C(=O)c1cc2c(=O)c3cc(F)ccc3oc2nc1C | -10.8% |
| Cc1cc(N/N=C\c2ccccc2)nc(-c2ccccc2O)n1 | 4.95% |
| CN(C)c1nc(N(C)C)nc(N(C#N)CCCl)n1 | 8.89% |
| O=C(NCC1CCCN(Cc2cccc(OCCO)c2)C1)c1ccc(F)cc1 (stereo not shown) | -16.3% |
| NS(=O)(=O)c1ccc(CCNCC(=O)NC2CC2)cc1 | -64.1% |
| O=C(c1cc(COc2ccc(F)cc2Cl)on1)N1CCN(c2cnccn2)CC1 | -46.9% |
| OCC1(CCOc2ccccc2)CCN(Cc2ccccc2C(F)(F)F)CC1 | -34.2% |
| CC(C)(C)OC(=O)N/N=C/c1cn(-c2ccccc2)nc1-c1cccnc1 | -49.3% |
| COc1ccc(-c2nnc3sc(C4CCCCC4)nn23)cc1OC | -51.1% |
